# Source: PubChem BioAssay
# Active and inactive are the calls of the source. The rule behind the calls is not given here.
# Test system: Aerobactin synthetase IucA (Klebsiella pneumoniae hvKP1)
# Experiment: IucA enzyme inhibition, primary screen, biochemical, Spectrum library (AID 1346200);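 note: 100% = wells without compound and 0% = wells lacking enzyme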
# Conditions: malachite green pyrophosphate, A620, at 8 µM, stronger effect = lower value
row,Compound,activity remaining
1,CN1C2CC[C@@H]1CC(OC(=O)[C@H](CO)c1ccccc1)C2 (stereo not given in full),102% (inactive)
2,CCCc1cc(C(N)=S)ccn1,110% (inactive)
3,CC(=O)OCC(=O)[C@H]1CCC2C3CCC4=CC(=O)CC[C@]4(C)C3CC[C@@]21C (stereo not given in full),111% (inactive)
4,COC(=O)C(N)CS (stereo not given),122% (inactive)
5,COc1ccc(C(=O)CC(=O)O)c2c1C=CC(C)(C)O2,108% (inactive)
6,OC/C=C/c1ccc(O)c(O)c1,81.7% (inactive)
7,NCC(=O)CCC(=O)O,77.6% (inactive)
8,O=C1c2cccc(O)c2C(=O)c2c(O)cccc21,93.6% (inactive)
9,Cc1c(N(C)CS(=O)(=O)O)c(=O)n(-c2ccccc2)n1C,97.1% (inactive)
10,COC(=O)C1=CO[C@@H](C)[C@@H]2CN3CC[C@@]4(C(=O)Nc5ccccc54)[C@@H]3CC12 (stereo not given in full),107% (inactive)
11,Oc1c(Cl)cc(Cl)c2cccnc12,113% (inactive)
12,O=c1oc2c(O)c(O)cc3c(=O)oc4c(O)c(O)cc1c4c23,91.8% (inactive)
13,O=C(Cn1ccnc1[N+](=O)[O-])NCCO,111% (inactive)
14,Cc1cc(O)cc(C)c1Cl,94.5% (inactive)
15,CC(=O)O[C@H]1[C@@H]2[C@@H](OC(=O)Cc3ccccc3)[C@@H](C)C[C@]2(OC(C)=O)C(=O)/C(C)=C/[C@H]2[C@H](CC[C@@]13CO3)C2(C)C,103% (inactive)
16,CC(=O)OCC(OC(C)=O)C(OC(C)=O)C(OC(C)=O)C(OC(C)=O)C(COC(C)=O)OC(C)=O (stereo not given),103% (inactive)
17,C=C1CC[C@H](O)C/C1=C/C=C1\CCC[C@]2(C)C([C@H](C)/C=C/[C@H](C)C(C)C)CC[C@@H]12 (stereo not given in full),107% (inactive)
18,O=C(O)c1ccccc1,115% (inactive)
19,CC(C)=CC1C(CO)C1(C)C (stereo not given),86.3% (inactive)
20,C/C=C\C1=C(C(=O)O)N2C(=O)C(NC(=O)C(N)c3ccc(O)cc3)C2SC1 (stereo not given),115% (inactive)

row,Compound,activity remaining
1,Cc1ccsc1/C=C/C1=NCCCN1C,123% (inactive)
2,C#CCCCCCCCCCCCC(O)CC(O)CO (stereo not given),98.4% (inactive)
3,COc1ccc(-c2oc3ccccc3c(=O)c2O)cc1OC,109% (inactive)
4,COc1cccc2c1C(=O)c1c(O)c3c(c(O)c1C2=O)C[C@@](O)(C(=O)CO)C[C@@H]3OC1C[C@H](N)[C@H](O)[C@H](C)O1 (stereo not given in full),87.4% (inactive)
5,CC(=O)[C@@]1(O)CCC2C3CCC4=CC(=O)CC[C@]4(C)C3CC[C@@]21C (stereo not given in full),72.4% (inactive)
6,O=c1c2cc(O)c(O)cc2oc2cc(O)c(C3O[C@H](CO)[C@H](O)[C@@H](O)[C@H]3O)c(O)c12 (stereo not given in full),93.6% (inactive)
7,COc1cc([C@@H]2c3cc4c(cc3C(O[C@@H]3O[C@@H]5CO[C@@H](c6cccs6)OC5[C@H](O)[C@H]3O)C3COC(=O)[C@@H]32)OCO4)cc(OC)c1O (stereo not given in full),92.9% (inactive)
8,CC(C(=O)O)c1ccc2c(c1)[nH]c1ccc(Cl)cc12 (stereo not given),109% (inactive)
9,O=C(NC1CCCCC1)NC1CCCCC1,71.2% (inactive)
10,NC(N)=NCCC[C@@H](NC(=O)[C@@H](N)Cc1ccc(O)cc1)C(=O)O,110% (inactive)
11,Cc1c(NC(C)C)c(=O)n(-c2ccccc2)n1C,105% (inactive)
12,OC1C(O)C(O)C(O)C(O)C1O (stereo not given),103% (inactive)
13,NC1(C(=O)O)CCCC1,117% (inactive)
14,COc1ccc2cc([C@H](C)CO)ccc2c1,118% (inactive)
15,CC1CC2C3CCC4=CC(=O)C=C[C@]4(C)[C@@]3(F)[C@@H](O)C[C@]2(C)[C@@]1(O)C(=O)CO (stereo not given in full),117% (inactive)
16,C=C[C@@](C)(O)CCC1C(=C)CCC2[C@@](C)(CO)CCC[C@]12C (stereo not given in full),117% (inactive)
17,Nc1ncnc2nc[nH]c12,105% (inactive)
18,NC(Cn1ccc(=O)c(O)c1)C(=O)O (stereo not given),118% (inactive)
19,COc1ccc(-c2coc3c(OC)c(OC)cc(O)c3c2=O)cc1,105% (inactive)
20,CCC(=O)O[C@H]1[C@H](O[C@@H]2[C@@H](C)[C@H](O[C@H]3C[C@@](C)(OC)[C@@H](O)[C@H](C)O3)[C@@H](C)C(=O)O[C@H](CC)[C@@](C)(O)[C@H](O)[C@@H](C)C(=O)[C@H](C)C[C@@]2(C)O)O[C@H](C)C[C@@H]1N(C)C,121% (inactive)
